Results on 6 compounds are retold here after PubChem BioAssay.

The source made the active and inactive calls.

A short description of test [1]: optical density shifts of acrAB sulA E. coli – strain DRC41, OD650, 48 h, E. coli filamentation inducer project, primary screen (AID 1152).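 Note: E. coli MC1000 strain DRC41 lacking acrAB efflux pump and sulA.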 Conditions: higher = more signal, called active from +8 up or from −8 down.
Test [2] is described as follows: probe aLefty1 binding on compound microarray – biochemical, small-molecule microarray, 635/667 nm fluorescence, primary screen (AID 1153).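 Note: score merges spot fluorescence with signal-to-noise ratio from the scanned slide images.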 The note with it: higher = more signal.
Test [3] in a line: plasmodial surface anion channel blockers, osmotic lysis – cell-based, P. falciparum Indochina, OD700, 1 h, primary screen (AID 1154). The note with it: P. falciparum Indochina infected RBC osmotic lysis, higher = more signal, called active from +8 up or from −8 down.
Test [4] in a line: plasmodial surface anion channel blockers, osmotic lysis – cell-based, P. falciparum Indochina, OD700, 2 h, primary screen (AID 1155).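 Note: lysis reports solute entry through the parasite surface anion channel PSAC.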 The note with it: P. falciparum Indochina infected erythrocytes, higher = more signal, called active from +8 up or from −8 down.
A short description of test [5]: changes in parasitized red cell lysis, either direction – P. falciparum Indochina, OD700, 3 h, PSAC antagonist project, primary screen (AID 1156). The note with it: P. falciparum-infected erythrocytes, osmotic lysis, higher = more signal, called active from +8 up or from −8 down.
Test [6] in a line: plasmodial surface anion channel blockers, osmotic lysis – cell-based, P. falciparum Indochina, OD700, 18 h, primary screen (AID 1157). The note with it: P. falciparum Indochina infected erythrocytes, osmotic lysis OD700, 18 h; higher = more signal, called active from +8 up or from −8 down.
The nature of test [7]: S6 kinase pathway phospho-S6 level changes – cell-based, A549, cytoblot, luminescence, serum-stimulated, primary screen (AID 1158).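 Note: serum-stimulated A549 lung adenocarcinoma cells; signal is phosphorylated S6 detected by cytoblot immunostaining with HRP secondary.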 Conditions: 5 h, higher = more signal.
Test [8] has as its target NADPH oxidase 2 (Homo sapiens) (UniProt P04839). As to the kind of experiment: compounds shifting NOX2 Amplex Red fluorescence – cell-based, HEK293-NOX2, PMA-stimulated, NOX inhibitor project, primary screen (AID 1159). Note: test concentration not given here. The note with it: 45 min, higher = more signal, called active from +8 up or from −8 down.
The target in test [9] is NADPH oxidase 4 (Homo sapiens) (UniProt Q9NPH5). As to the kind of experiment: compounds shifting NOX4 Amplex Red fluorescence – cell-based, HEK293-NOX4, tetracycline-induced, NOX inhibitor project, primary screen (AID 1160). The note with it: HEK293-NOX4, Amplex Red H2O2 fluorescence, 45 min; higher = more signal, called active from +8 up or from −8 down.
NADPH oxidase 4 (Homo sapiens), sequence (Q9NPH5 whole entry, looked up): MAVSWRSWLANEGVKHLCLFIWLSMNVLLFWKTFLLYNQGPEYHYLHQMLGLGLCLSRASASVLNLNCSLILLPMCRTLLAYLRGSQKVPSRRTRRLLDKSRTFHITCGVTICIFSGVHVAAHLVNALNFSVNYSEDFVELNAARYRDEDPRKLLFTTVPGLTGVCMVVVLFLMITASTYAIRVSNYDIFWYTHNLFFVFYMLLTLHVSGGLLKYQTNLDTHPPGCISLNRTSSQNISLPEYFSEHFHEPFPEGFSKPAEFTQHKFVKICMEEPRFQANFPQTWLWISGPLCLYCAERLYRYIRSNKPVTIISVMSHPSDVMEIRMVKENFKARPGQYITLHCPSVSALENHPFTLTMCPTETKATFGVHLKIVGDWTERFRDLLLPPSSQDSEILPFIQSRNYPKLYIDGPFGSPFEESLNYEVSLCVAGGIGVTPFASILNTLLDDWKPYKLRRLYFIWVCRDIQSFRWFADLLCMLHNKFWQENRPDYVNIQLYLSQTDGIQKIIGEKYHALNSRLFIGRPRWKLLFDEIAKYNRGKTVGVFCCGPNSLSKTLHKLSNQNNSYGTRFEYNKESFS
Test [10] deals with NADPH oxidase 5 (Homo sapiens) (UniProt Q96PH1). The test is described as follows: compounds shifting NOX5 Amplex Red fluorescence – cell-based, HEK293-NOX5, NOX inhibitor project, primary screen (AID 1161). The note with it: HEK293-NOX5, ionomycin, 45 min, higher = more signal.
NADPH oxidase 5 (Homo sapiens), sequence (Q96PH1 whole entry, looked up): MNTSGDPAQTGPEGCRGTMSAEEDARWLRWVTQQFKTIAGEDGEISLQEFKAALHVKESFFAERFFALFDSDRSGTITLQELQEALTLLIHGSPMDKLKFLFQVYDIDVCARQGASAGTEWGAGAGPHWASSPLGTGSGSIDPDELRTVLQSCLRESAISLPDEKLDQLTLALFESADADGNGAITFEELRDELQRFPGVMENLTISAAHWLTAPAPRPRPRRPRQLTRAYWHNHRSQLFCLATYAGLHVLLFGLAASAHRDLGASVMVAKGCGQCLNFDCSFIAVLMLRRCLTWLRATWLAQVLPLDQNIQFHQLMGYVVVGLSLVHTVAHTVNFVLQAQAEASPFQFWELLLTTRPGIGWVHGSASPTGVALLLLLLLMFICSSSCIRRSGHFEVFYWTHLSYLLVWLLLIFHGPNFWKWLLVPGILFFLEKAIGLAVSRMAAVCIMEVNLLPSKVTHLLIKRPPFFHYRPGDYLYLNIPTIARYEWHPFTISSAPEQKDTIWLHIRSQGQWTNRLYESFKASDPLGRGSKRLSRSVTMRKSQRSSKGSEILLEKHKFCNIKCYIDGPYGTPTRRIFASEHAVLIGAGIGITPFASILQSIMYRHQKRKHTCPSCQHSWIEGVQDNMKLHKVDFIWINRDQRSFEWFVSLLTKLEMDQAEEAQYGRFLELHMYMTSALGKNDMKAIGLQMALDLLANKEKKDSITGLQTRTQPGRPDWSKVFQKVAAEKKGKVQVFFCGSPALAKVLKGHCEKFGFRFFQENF
Test [11] can be described thus: compound effects on lung adenocarcinoma cell viability – A549, calcein-AM fluorescence, 48 h, basal, profiling panel (AID 1162). Note: test concentration not given here. The note with it: higher = more signal.
Test [12] in a line: compound effects on differentiated 3T3-L1 adipocyte viability – cell-based, 3T3-L1 adipocytes, calcein-AM fluorescence, 48 h, basal, profiling panel (AID 1163). Note: test concentration not given here. The note with it: 3T3-L1 adipocytes viability, higher = more signal.
Test [13] can be described thus: compound effects on hepatocellular carcinoma cell viability – HepG2, calcein-AM fluorescence, 48 h, basal, profiling panel (AID 1164). Note: test concentration not given here. The note with it: higher = more signal.
The nature of test [14]: compound effects on multiple myeloma cell viability – MM1S, calcein-AM fluorescence, 48 h, basal, profiling panel (AID 1165).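 Note: viability of MM1S multiple myeloma cells under basal unstimulated conditions; test concentration not given here.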 The note with it: higher = more signal.
Test [15] in a line: calcein-AM signal in unstimulated myeloma cells – cell-based, calcein-AM fluorescence, 48 h, PK04 Diversity Set, profiling panel (AID 1166).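 Note: cells grown under basal conditions without added stimulus; test concentration not given here.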 The note with it: RPMI8226 myeloma viability, higher = more signal.
Test [16] can be described thus: JC-1 mitochondrial signal, unstimulated HepG2 cells – cell-based, JC-1 fluorescence, 24 h, 100 nL compound, profiling panel (AID 1167). Note: test concentration not given here. Conditions: HepG2 mitochondrial potential, higher = more signal.
Test [17] is described as follows: JC-1 mitochondrial signal, unstimulated adipocytes – cell-based, JC-1 fluorescence, 3T3-L1 adipocytes, 24 h, 100 nL compound, profiling panel (AID 1168). Note: test concentration not given here. The note with it: JC-1 mitochondrial fluorescence, higher = more signal, called active from +8 up or from −8 down.
The nature of test [18]: JC-1 mitochondrial signal, unstimulated myeloma cells – cell-based, JC-1 fluorescence, RPMI8226, 24 h, 100 nL compound, profiling panel (AID 1169). Note: test concentration not given here. The note with it: JC-1 mitochondrial potential fluorescence, higher = more signal.
A short description of test [19]: JC-1 mitochondrial signal, unstimulated MM1S myeloma – cell-based, JC-1 fluorescence, 24 h, 100 nL compound, profiling panel (AID 1170). Note: test concentration not given here. The note with it: MM1S mitochondrial potential, higher = more signal.
A short description of test [20]: resazurin metabolic signal in A549 cells – cell-based, resazurin fluorescence, 24 h, PK04 Diversity Set, profiling panel (AID 1171). Note: test concentration not given here. Conditions: A549 viability, higher = more signal, called active from +8 up or from −8 down.

NADPH oxidase 2 (Homo sapiens), sequence (P04839 whole entry, looked up): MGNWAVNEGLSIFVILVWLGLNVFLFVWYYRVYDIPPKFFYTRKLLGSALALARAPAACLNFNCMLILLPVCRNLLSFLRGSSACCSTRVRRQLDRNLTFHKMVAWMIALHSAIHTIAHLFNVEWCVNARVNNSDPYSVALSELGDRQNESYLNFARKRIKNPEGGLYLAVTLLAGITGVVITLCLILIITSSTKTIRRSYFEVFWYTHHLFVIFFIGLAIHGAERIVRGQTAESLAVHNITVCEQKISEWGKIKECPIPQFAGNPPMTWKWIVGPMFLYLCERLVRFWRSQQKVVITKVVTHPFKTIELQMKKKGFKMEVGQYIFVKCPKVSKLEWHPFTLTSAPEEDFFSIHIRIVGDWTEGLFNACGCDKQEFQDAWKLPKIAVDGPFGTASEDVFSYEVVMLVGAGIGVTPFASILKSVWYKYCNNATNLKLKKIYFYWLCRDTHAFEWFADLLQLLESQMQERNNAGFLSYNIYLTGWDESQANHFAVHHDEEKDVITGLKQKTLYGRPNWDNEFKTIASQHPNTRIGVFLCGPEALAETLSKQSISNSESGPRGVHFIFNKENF

As to `COc1ccc(/C=C/C=O)cc1`, the z-score was 0.0676 (inactive) in test [1]; -0.0134 (inactive) in test [3]; -0.113 (inactive) in [4]; 0.392 (inactive) in [5]; 0.0327 (inactive) in test [6]; -0.416 in test [7]. The z-score in [8] is -0.721 (inactive); in [9], -0.379 (inactive); in test [10] it was 0.589; in test [11], 0.637; in test [12] it was -0.243; in test [13] it was 0.0562. Moreover, the z-score in test [14] is 0.418; in [15], -1.22; in test [16], 0.555; in test [17] it was 0.754 (inactive); in test [18], -0.464; in [19] it was -0.0737. In test [20], the z-score is -0.925 (inactive). The same compound showed a composite z-score in [2] of 0.11.
Consider `NC(=O)[C@@H]1[C@H]2C(=O)O[C@H](c3ccccc3)[C@H](c3ccccc3)N2[C@H](c2ccc(O)cc2)[C@@]12C(=O)Nc1ccccc12`, for which the z-score is 0.428 (inactive) in [1]; 1.19 (inactive) in test [3]; -0.619 (inactive) in test [4]; -0.267 (inactive) in [5]; -2.21 (inactive) in test [6]; 1.57 in test [7]. Also, the z-score in [8] is -1.93 (inactive); in test [9], -1.13 (inactive); in test [10], -0.42; in test [11], -0.343; in test [12] it was 0.956; in test [13], -0.19. Moreover, the z-score in test [14] was -0.647; in test [15] it was -0.07; in test [16] it was -0.376; in test [17], -0.0789 (inactive); in [18], -0.902; in [19], -0.079. Also, the z-score in [20] is -0.0543 (inactive). In addition, the composite z-score in test [2] worked out at 0.157.
For `CC(C)[Si]1(C(C)C)O[C@@H](c2ccccc2)c2cc(-c3ccc(-c4ccc(Cl)c(Cl)c4)o3)nc(-c3ccccc3)c21`, the z-score in [1] was -1.12 (inactive); in test [3], 0.704 (inactive); in test [4] it was 0.0805 (inactive); in [5], -0.449 (inactive); in [6] it was 0.656 (inactive); in [7], -0.121. Further, the z-score is -0.364 (inactive) in test [8]; 1.36 (inactive) in test [9]; 1.26 in [10]; 0.272 in test [11]; -0.277 in test [12]; 0.428 in [13]. Also, the z-score was -2.62 in test [14]; -3.09 in [15]; -1.87 in test [16]; -1.06 (inactive) in [17]; -0.395 in test [18]; -0.582 in [19]. For the same compound, the z-score in [20] was 0.613 (inactive). Moreover, in test [2], the composite z-score is -0.0611.
For the compound `COC(=O)[C@@]1(CCC(=O)OC(C)(C)C)N=C(c2ccc(OCCCO)cc2)O[C@H]1c1ccccc1N=[N+]=[N-]`, the z-score in test [1] was -0.871 (inactive); in [3], 28.2 (active); in test [4], 25.2 (active); in test [5] it was 1.67 (inactive); in [6], 5.1 (inactive); in test [7] it was -0.117. Further, the z-score was -2.9 (inactive) in test [8]; 0.248 (inactive) in [9]; -2.56 in test [10]; -1.99 in test [11]; 1.12 in [12]; -1.92 in test [13]. The z-score was -3.6 in test [14]; -3.93 in [15]; -0.429 in test [16]; 0.581 (inactive) in test [17]; -1 in test [18]; -2.34 in test [19]. Moreover, in [20], the z-score was -2.08 (inactive). In [2], the composite z-score is -0.39.
Take `C=CC[C@]1(C(=O)NCCCOC)N=C(c2ccc(OCCCO)cc2)O[C@H]1c1ccccc1CN=[N+]=[N-]`: the z-score was -0.653 (inactive) in test [1]; 13.6 (active) in test [3]; 1.21 (inactive) in [4]; 1.37 (inactive) in test [5]; 0.424 (inactive) in test [6]; -0.102 in test [7]. Also, the z-score in test [8] is 0.324 (inactive); in test [9], 0.649 (inactive); in [10], -0.973; in [11] it was 0.566; in test [12], 0.243; in test [13], 0.716. Moreover, the z-score in test [14] is -1.86; in test [15], -0.134; in test [16], 1.76; in [17] it was -0.299 (inactive); in [18], -1.25; in test [19], -0.142. In test [20], the z-score is -0.0227 (inactive). The compound also registered a composite z-score in test [2] of 0.443.
Take `CN1C(=O)C2C=CC(C(O)c3ccc([N+](=O)[O-])cc3)N(N3CCCCC3)C2C1=O` (stereo not given): the z-score in [1] was -1.74 (inactive); in test [3], 2.06 (inactive); in test [4], 1.36 (inactive); in test [5] it was -0.0207 (inactive); in test [6], 0.9 (inactive); in test [7] it was -0.919. Moreover, the z-score in test [8] is 0.114 (inactive); in test [9], -2.07 (inactive); in test [10], -1.12; in test [11], -0.234; in test [12], -0.69; in test [13] it was -0.384. The z-score in test [14] is -0.324; in test [15], -0.721; in test [16], -1.24; in test [17], -0.927 (inactive); in [18], 0.0849; in test [19] it was 0.134. The z-score in test [20] was -0.197 (inactive). The composite z-score in test [2] was determined as 0.385.
